In PubChem BioAssay (Tox21):
Records with an inconclusive call do not appear. A call without a number means that no potency is given here. Activity calls are given as the source filed them. Calls follow the shape of the dose curve; as a rule, active = well fitted cell-killing curve with a large enough effect in the repeat runs; inconclusive = weak or mixed curves, or effect the other way; inactive = flat fitted curve, though single readings scatter.

Experiment: qHTS RealTime-Glo MT Cell Viability Assay in HepG2 cells - 40 hour (AID 1224870); also: nearly all actives have a fitted effect of over 50% in size
Conditions: RealTime-Glo luminescence; series mostly up to 76.8 µM
Text: National Center for Advancing Translational Sciences [NCATS]
NIH Chemical Genomics Center [NCGC]
U.S. Environmental Protection Agency [EPA]
National Institutes of Environmental Health Sciences [NIEHS]
National Toxicology Program [NTP]
U.S. Food and Drug Administration [FDA]
Measure of cell viability is critical in the cell-base assay. Analysis of cell viability is necessary for the characterization of cell responses to cytotoxic drugs and environmental stress. A RealTime-Glo MT Cell Viability Assay to monitor cell viability in real time of continues cell culture during 40 hours of compound treatment was used to screen Tox21 10K library compounds in HepG2 cells. The RealTime-Glo MT Cell Viability Assay is a nonlytic, homogeneous, bioluminescent method to measure cell viability in real time using a simple, plate-based method. The assay involves adding NanoLuc luciferase and a cell-permeant prosubstrate to cells in culture. Viable cells reduce the proprietary prosubstrate to generate a substrate for NanoLuc luciferase. This substrate diffuses from cells into the surrounding culture medium, where it is rapidly used by the NanoLuc Enzyme to produce a luminescent signal. The signal correlates with the number of viable cells, making the assay well suited for cytotoxicity studies.
Tox21 Assay Protocol Summary:
The mixture of HepG2 cell suspension and reagents were dispensed at 600cells/6 ul/well in 1536-well tissue culture treated black solid bottom plates using a Multidrop dispenser. After the assay plates were incubated at a 37 C/5% CO2 incubator for 5 hours, 23 nL of compounds dissolved in DMSO, positive and negative controls was transferred to the assay plate by a pintool work station. The plates were incubated at 37 C for 40 hours. The luminescence intensity were measured at 0h, 8h, 16h, 24h, 32h and 40h time points using ViewLux plate reader during compound treatment.
Potency is read from the fitted curve at half-maximal effect.

SMILES | Potency
CC[C@H](C)[C@@H](C(=O)O)n1sc2ccccc2c1=O | 30.9 µM (active)
Cc1cc(C)c(S(=O)(=O)O)cc1N=Nc1cc(S(=O)(=O)O)c2ccccc2c1O | inactive
CC(C(=O)O)c1ccc(-c2ccccc2)c(F)c1 (stereo not given) | inactive
CN1CCC(=C2c3ccccc3C=Cc3ccccc32)CC1 | inactive
CC(C)NCC(O)COc1ccc(CC(N)=O)cc1 (stereo not given) | inactive
O=C(CC(=O)c1ccccc1)c1ccccc1 | inactive
Oc1ccc2c(c1)OCO2 | inactive
CCc1nn(C2CCCCC2)c2cc(C3(C#N)CCC(C(=O)O)CC3)ccc12 (stereo not given) | inactive
CCN(CC)CCOC(=O)C1(c2ccccc2)CCCC1 | inactive
O=C(O)Cc1cc(I)c(Oc2ccc(O)c(I)c2)c(I)c1 | inactive
COc1ccc(OC)c(OC)c1 | inactive
CC(=O)O[C@H]1C[C@@H]2CC[C@@H]3[C@H](CC[C@@]4(C)[C@H]3C[C@H]([N+]3(C)CCCCC3)[C@@H]4OC(C)=O)[C@@]2(C)C[C@@H]1N1CCCCC1 | inactive
CC(CN)CCCN (stereo not given) | inactive
Cc1ccc(C)o1 | inactive
Cc1ccccn1 | inactive
COc1ccc2[nH]c(S(=O)Cc3ncc(C)c(OC)c3C)nc2n1 (stereo not given) | inactive
CCN(CC)C(C)=O | inactive
COCCCCCCCCOCCC[Si](C)(O[Si](C)(C)C)O[Si](C)(C)C | inactive
CCCCCc1ccc(N)cc1 | inactive
Oc1ccc(C(O)CNCCCCCCNCC(O)c2ccc(O)c(O)c2)cc1O (stereo not given) | inactive

SMILES | Potency
Cc1ccc(C(=O)C(C)CN2CCCCC2)cc1 (stereo not given) | inactive
Cc1ccc(C(N)=O)cc1N | inactive
O=C(O)C(c1ccc(Cl)cc1)c1ccc(Cl)cc1 | inactive
CC[C@@H]1C[C@H](N(Cc2cc(C(F)(F)F)cc(C(F)(F)F)c2)C(C)=O)c2cc(C(F)(F)F)ccc2N1C(=O)OC(C)C | inactive
CC(C)(C)C1CCCCC1O (stereo not given) | inactive
O=C(O)c1cn(C2CC2)c2cc(Cl)c(F)cc2c1=O | inactive
CCOc1cc(OCC)c(C(=O)CCC(=O)O)cc1OCC | inactive
CC(=O)CC(=O)c1ccccc1 | inactive
O=C(Cl)c1ccc([N+](=O)[O-])cc1 | inactive
CC(C)c1ccc2c(C(C)C)cc(C(C)C)c(S(=O)(=O)O)c2c1 | inactive
CN1CCC(=C2c3ccccc3CCc3sccc32)CC1 | inactive
O=C1CCCCCO1 | inactive
CCOc1nc2cccc(C(=O)O)c2n1Cc1ccc(-c2ccccc2-c2nn[nH]n2)cc1 | inactive
O=C(c1ccccc1)c1ccc2n1CCC2C(=O)O (stereo not given) | inactive
CCCCCCCCCO | inactive
CCN1CCC[C@H]1CNC(=O)c1c(OC)ccc(Br)c1OC | inactive
N#Cc1c(F)cccc1F | inactive
CCCCOc1ccc(CC(=O)NO)cc1 | inactive
CCOc1ccc2[nH]cc(C(=O)NCc3ccccc3)c(=O)c2n1 | inactive
C=CC(C)(CCC=C(C)C)OC(=O)c1ccccc1 (stereo not given) | inactive
